Hit rate of the full screen: of about 5,500 compounds, about 2,000 (36%) were called active. Inconclusive results (about 18%) are left out. Cut-off read from the data, not from the text of the source: active = normalized growth mostly below about 0.91 (no sharp cut-off); inconclusive = no clear call, values can overlap the other calls; inactive = mostly above about 0.92. This is one part of the list.
Assay: chemical genetic growth profiling, strain panel (AID 1159580);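 note: tested at 20 µM; growth read once vehicle control cultures reached saturation at 30 °C; 1 = growth at the plate median or of vehicle wells; lower values mean less growth of the strain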
Settings: growth OD

Measured: normalized growth

N[C@H](Cc1ccccc1)C(=O)O
inactive: S. cerevisiae deletion strains, locus YJR043C, strain POL32, active compounds read low 1.01 | S. cerevisiae deletion strains, locus YJR066W, strain TOR1, active compounds read low 0.943 | S. cerevisiae deletion strains, locus YKL009W, strain mrt4, active compounds read low 1.01 | S. cerevisiae deletion strains, locus YKL068W, active compounds read low 1.01 | S. cerevisiae deletion strains, locus YKL085W, strain MDH1 (second series), active compounds read low 1.01 | S. cerevisiae deletion strains, locus YKL085W, strain MDH1, active compounds read low 1.01 | S. cerevisiae deletion strains, locus YKL160W, strain elf1, active compounds read low 1.04 | S. cerevisiae deletion strains, locus YKL190W, strain CNB1, active compounds read low 1.02 | S. cerevisiae deletion strains, locus YKR001C, strain vps1, active compounds read low 0.997 | S. cerevisiae deletion strains, locus YKR026C, strain gcn3, active compounds read low 0.988 | S. cerevisiae deletion strains, locus YKR091W, strain srl3, active compounds read low 1 | S. cerevisiae deletion strains, locus YLL001W, strain dnm1, active compounds read low 0.973 | S. cerevisiae deletion strains, locus YLL026W, active compounds read low 0.984 | S. cerevisiae deletion strains, locus YLL041C, strain sdh2, active compounds read low 1 | S. cerevisiae deletion strains, locus YLR027C, strain aat2, active compounds read low 1 | S. cerevisiae deletion strains, locus YLR039C, strain RIC1, active compounds read low 1.02 | S. cerevisiae deletion strains, locus YLR058C, strain SHM2, active compounds read low 1.02 | S. cerevisiae deletion strains, locus YLR102C, strain apc9, active compounds read low 0.995 | S. cerevisiae deletion strains, locus YLR113W, strain HOG1, active compounds read low 1.05 | S. cerevisiae deletion strains, locus YLR221C, strain rsa3, active compounds read low 0.975 | S. cerevisiae deletion strains, locus YLR258W, strain gsy2, active compounds read low 1.03 | S. cerevisiae deletion strains, locus YLR262C, strain YPT6 (second series), active compounds read low 0.987 | S. cerevisiae deletion strains, locus YLR262C, strain YPT6, active compounds read low 1.04 | S. cerevisiae deletion strains, locus YLR268W, strain sec22, active compounds read low 0.994 | S. cerevisiae deletion strains, locus YLR320W, strain mms22, active compounds read low 0.949 | S. cerevisiae deletion strains, locus YLR330W, strain CHS5, active compounds read low 1.02 | S. cerevisiae deletion strains, locus YLR342W, strain FKS1 (second series), active compounds read low 1 | S. cerevisiae deletion strains, locus YLR342W, strain FKS1, active compounds read low 1.02 | S. cerevisiae deletion strains, locus YLR357W, strain rsc2, active compounds read low 1.01 | S. cerevisiae deletion strains, locus YLR370C, strain arc18, active compounds read low 1 | S. cerevisiae deletion strains, locus YLR371W, strain rom2, active compounds read low 0.982 | S. cerevisiae deletion strains, locus YLR384C, strain iki3, active compounds read low 0.991 | S. cerevisiae deletion strains, locus YLR418C, strain cdc73, active compounds read low 0.975 | S. cerevisiae deletion strains, locus YML016C, strain PPZ1, active compounds read low 1.01 | S. cerevisiae deletion strains, locus YML032C, strain rad52, active compounds read low 0.986 | S. cerevisiae deletion strains, locus YML120C, strain ndi1, active compounds read low 0.987 | S. cerevisiae deletion strains, locus YML124C, strain tub3, active compounds read low 0.997 | S. cerevisiae deletion strains, locus YMR058W, strain fet3, active compounds read low 0.987 | S. cerevisiae deletion strains, locus YMR078C, strain ctf18, active compounds read low 1 | S. cerevisiae deletion strains, locus YMR125W, strain sto1, active compounds read low 1 | S. cerevisiae deletion strains, locus YMR129W, active compounds read low 0.978 | S. cerevisiae deletion strains, locus YMR205C, strain PFK2, active compounds read low 0.985 | S. cerevisiae deletion strains, locus YMR223W, strain ubp8, active compounds read low 1.01 | S. cerevisiae deletion strains, locus YMR231W, strain pep5, active compounds read low 0.984 | S. cerevisiae deletion strains, locus YMR263W, strain SAP30, active compounds read low 1.01 | S. cerevisiae deletion strains, locus YMR307W, strain GAS1, active compounds read low 1.01 | S. cerevisiae deletion strains, locus YNL067W, strain RPL9B, active compounds read low 1.02 | S. cerevisiae deletion strains, locus YNL071W, strain lat1, active compounds read low 0.983 | S. cerevisiae deletion strains, locus YNL128W, strain TEP1, active compounds read low 1.02 | S. cerevisiae deletion strains, locus YNL153C, strain GIM3, active compounds read low 1.03 | S. cerevisiae deletion strains, locus YNL183C, strain NPR1, active compounds read low 0.988 | S. cerevisiae deletion strains, locus YNL209W, strain ssb2, active compounds read low 1.02 | S. cerevisiae deletion strains, locus YNL233W, strain BNI4, active compounds read low 1.01 | S. cerevisiae deletion strains, locus YNL248C, strain rpa49, active compounds read low 1 | S. cerevisiae deletion strains, locus YNL250W, strain rad50, active compounds read low 1 | S. cerevisiae deletion strains, locus YNL271C, strain bni1, active compounds read low 1.01 | S. cerevisiae deletion strains, locus YNL298W, strain CLA4, active compounds read low 1.02 | S. cerevisiae deletion strains, locus YNL307C, strain MCK1, active compounds read low 0.993 | S. cerevisiae deletion strains, locus YNL322C, strain KRE1 (second series), active compounds read low 1.03 | S. cerevisiae deletion strains, locus YNR049C, strain mso1, active compounds read low 1 | S. cerevisiae deletion strains, locus YNR052C, strain pop2, active compounds read low 1.01 | S. cerevisiae deletion strains, locus YOL006C, strain TOP1, active compounds read low 1.03 | S. cerevisiae deletion strains, locus YOL012C, strain htz1 2.29 | S. cerevisiae deletion strains, locus YOL147C, strain pex11, active compounds read low 1.01 | S. cerevisiae deletion strains, locus YOR001W, strain rrp6, active compounds read low 0.943 | S. cerevisiae deletion strains, locus YOR061W, strain CKA2, active compounds read low 1.02 | S. cerevisiae deletion strains, locus YOR069W, strain VPS5, active compounds read low 1.01 | S. cerevisiae deletion strains, locus YOR070C, strain gyp1, active compounds read low 0.983 | S. cerevisiae deletion strains, locus YOR080W, strain dia2, active compounds read low 0.988 | S. cerevisiae deletion strains, locus YOR083W, strain WHI5, active compounds read low 0.991 | S. cerevisiae deletion strains, locus YOR106W, strain vam3, active compounds read low 1.03 | S. cerevisiae deletion strains, locus YOR136W, strain idh2, active compounds read low 1 | S. cerevisiae deletion strains, locus YOR144C, strain elg1, active compounds read low 0.999 | S. cerevisiae deletion strains, locus YOR184W, strain ser1, active compounds read low 0.994 | S. cerevisiae deletion strains, locus YOR231W, strain MKK1, active compounds read low 1.08 | S. cerevisiae deletion strains, locus YOR265W, strain rbl2, active compounds read low 0.992 | S. cerevisiae deletion strains, locus YOR270C, strain vph1, active compounds read low 0.986 | S. cerevisiae deletion strains, locus YOR290C, strain snf2, active compounds read low 1.02 | S. cerevisiae deletion strains, locus YOR316C, strain cot1, active compounds read low 1 | S. cerevisiae deletion strains, locus YPL051W, strain arl3, active compounds read low 1.01 | S. cerevisiae deletion strains, locus YPL078C, strain atp4, active compounds read low 1.03 | S. cerevisiae deletion strains, locus YPL106C, strain sse1, active compounds read low 1.03 | S. cerevisiae deletion strains, locus YPL240C, strain hsp82, active compounds read low 0.994 | S. cerevisiae deletion strains, locus YPL256C, strain CLN2, active compounds read low 1.06 | S. cerevisiae deletion strains, locus YPR119W, strain clb2, active compounds read low 0.995 | S. cerevisiae deletion strains, locus YPR141C, strain kar3, active compounds read low 1 | S. cerevisiae deletion strains, locus YPR163C, strain tif3, active compounds read low 1 | S. cerevisiae deletion strains, locus YPR167C, strain met16, active compounds read low 1 | S. cerevisiae deletion strains, strain wtn01, active compounds read low 0.996 | S. cerevisiae strains, strain wild type, active compounds read low 1.01

— PubChem BioAssay AID1159580 (chemical genetic matrix, 2015)
